Experimental data reported in PubChem BioAssay AID1159580 (chemical genetic matrix, 2015).
Several values for one entry are separate records, joined by “and”; a condition that tells them apart may be missing. Equal values may be shown once. Hit rate of the full screen: of about 5,500 compounds, about 2,000 (36%) were called active. Roughly 18% stayed inconclusive and do not appear here. Cut-off read from the data, not from the text of the source: active = normalized growth mostly below about 0.91 (no sharp cut-off); inconclusive = no clear call, values can overlap the other calls; inactive = mostly above about 0.92. The list shows a part of the results.

Assay: chemical genetic growth profiling, strain panel (AID 1159580);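 note: tested at 20 µM; growth read once vehicle control cultures reached saturation at 30 °C; 1 = growth at the plate median or of vehicle wells; lower values mean less growth of the strain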
Conditions: S. cerevisiae deletion strains, growth OD

Measured: normalized growth

Nc1nc(=S)c2[nH]cnc2[nH]1
inactive: locus YAL013W, strain DEP1, stronger effect = lower value 1.01 | locus YAL021C, strain ccr4, stronger effect = lower value 0.946 | locus YAL026C, strain drs2, stronger effect = lower value 0.971 | locus YAL030W, strain snc1, stronger effect = lower value 0.975 | locus YBL061C, strain skt5, stronger effect = lower value 0.988 | locus YBR009C, strain hhf1, stronger effect = lower value 1.03 | locus YBR021W, strain FUR4, stronger effect = lower value 0.999 | locus YBR023C, strain chs3, stronger effect = lower value 0.969 | locus YBR171W, strain sec66, stronger effect = lower value 0.974 | locus YBR229C, strain ROT2, stronger effect = lower value 1 | locus YBR231C, strain swc5, stronger effect = lower value 1.03 | locus YBR279W, strain paf1, stronger effect = lower value 0.973 | locus YCL011C, strain gbp2, stronger effect = lower value 0.971 | locus YCL016C, strain dcc1, stronger effect = lower value 0.947 | locus YCL029C, strain bik1, stronger effect = lower value 1.01 | locus YCL061C, strain MRC1, stronger effect = lower value 0.993 | locus YCL069W, strain vba3, stronger effect = lower value 0.976 | locus YCR088W, strain abp1, stronger effect = lower value 0.98 | locus YDL005C, strain med2, stronger effect = lower value 0.965 | locus YDL035C, strain GPR1, stronger effect = lower value 1.02 | locus YDL040C, strain nat1, stronger effect = lower value 0.982 | locus YDL074C, strain BRE1, stronger effect = lower value 1.01 | locus YDL101C, strain DUN1, stronger effect = lower value 1.01 | locus YDL134C, strain PPH21, stronger effect = lower value 1.01 | locus YDL185W, strain tfp1, stronger effect = lower value 0.996 | locus YDL192W, strain arf1, stronger effect = lower value 1.01 | locus YDR001C, strain nth1, stronger effect = lower value 0.982 | locus YDR069C, strain doa4, stronger effect = lower value 0.982 | locus YDR101C, strain arx1, stronger effect = lower value 0.986 | locus YDR137W, strain rgp1, stronger effect = lower value 0.967 | locus YDR150W, strain NUM1, stronger effect = lower value 1.01 | locus YDR159W, strain sac3, stronger effect = lower value 0.957 | locus YDR162C, strain NBP2, stronger effect = lower value 1.02 | locus YDR195W, strain ref2 0.988 | locus YDR297W, strain sur2, stronger effect = lower value 1 | locus YDR318W, strain mcm21, stronger effect = lower value 1 | locus YDR334W, strain swr1, stronger effect = lower value 0.962 | locus YDR335W, strain msn5, stronger effect = lower value 0.98 | locus YDR388W, stronger effect = lower value 0.998 | locus YDR392W, strain spt3, stronger effect = lower value 0.859 | locus YDR502C, strain sam2, stronger effect = lower value 1 | locus YEL003W, strain gim4, stronger effect = lower value 0.988 | locus YEL037C, strain rad23, stronger effect = lower value 0.973 | locus YEL061C, strain CIN8 (second series), stronger effect = lower value 0.975 | locus YEL061C, strain CIN8, stronger effect = lower value 1.01 | locus YER015W, strain faa2, stronger effect = lower value 0.983 | locus YER016W, strain bim1, stronger effect = lower value 0.942 | locus YER110C, stronger effect = lower value 1 | locus YER111C, strain swi4, stronger effect = lower value 0.959 | locus YER155C, strain BEM2 (second series), stronger effect = lower value 1 | locus YER155C, strain BEM2, stronger effect = lower value 1.02 | locus YER167W, strain BCK2, stronger effect = lower value 1.01 | locus YFR010W, strain ubp6, stronger effect = lower value 1 | locus YGL078C, strain dbp3, stronger effect = lower value 0.997 | locus YGL086W, strain mad1, stronger effect = lower value 0.997 | locus YGL167C, strain pmr1, stronger effect = lower value 0.979 | locus YGL173C, strain kem1, stronger effect = lower value 0.98 | locus YGL227W, strain vid30, stronger effect = lower value 0.973 | locus YGL240W, strain doc1, stronger effect = lower value 1.01 | locus YGL248W, strain PDE1, stronger effect = lower value 1.01 | locus YGL253W, strain hxk2, stronger effect = lower value 0.961 | locus YGR078C, strain PAC10, stronger effect = lower value 0.988 | locus YGR135W, strain pre9, stronger effect = lower value 0.998 | locus YGR229C, strain SMI1, stronger effect = lower value 0.99 | locus YGR252W, strain gcn5, stronger effect = lower value 0.981 | locus YHR013C, strain ard1, stronger effect = lower value 0.93 | locus YHR027C, strain rpn1, stronger effect = lower value 0.99 | locus YHR030C, strain SLT2, stronger effect = lower value 1.02 and 0.978 | locus YHR079C, strain IRE1 (second series), stronger effect = lower value 1 | locus YHR079C, strain IRE1, stronger effect = lower value 0.998 | locus YHR094C, strain hxt1, stronger effect = lower value 0.998 | locus YHR129C, strain ARP1, stronger effect = lower value 1.01 | locus YHR142W, strain chs7, stronger effect = lower value 0.945 | locus YHR200W, strain rpn10, stronger effect = lower value 0.998 | locus YIL066C, strain RNR3, stronger effect = lower value 1.01 | locus YIL073C, strain SPO22, stronger effect = lower value 1.04 | locus YIL125W, strain kgd1, stronger effect = lower value 0.995 | locus YIR030C, strain dcg1, stronger effect = lower value 1 | locus YJL092W, strain hpr5, stronger effect = lower value 0.991 | locus YJL095W, strain BCK1 (second series), stronger effect = lower value 0.964 | locus YJL095W, strain BCK1, stronger effect = lower value 1.02 and 0.979 | locus YJL115W, strain asf1, stronger effect = lower value 0.972 | locus YJL129C, strain trk1, stronger effect = lower value 0.936 | locus YJL134W, strain LCB3, stronger effect = lower value 1 | locus YJL154C, strain vps35, stronger effect = lower value 0.971 | locus YJL164C, strain tpk1, stronger effect = lower value 0.998 | locus YJL166W, strain qcr8, stronger effect = lower value 1.01 | locus YJL168C, strain set2, stronger effect = lower value 0.995 | locus YJL187C, strain SWE1 (second series), stronger effect = lower value 1.01 | locus YJL187C, strain SWE1, stronger effect = lower value 0.981 | locus YJR043C, strain POL32, stronger effect = lower value 1.01 | locus YJR066W, strain TOR1, stronger effect = lower value 0.949
